# Source: PubChem BioAssay AID1490 (National Center for Advancing Translational Sciences (NCATS), 2009)
# “And” between values parts separate entries of the source, which are not always exact repeats. Equal values may be shown once. In all, about 310,000 compounds went through this assay and about 11,000 (3.5%) were called active. Not shown: some 4% with an inconclusive outcome. The call rests on the fitted dose curve; in most records, active means well fitted inhibition curve with a large enough effect; inconclusive means small, poorly fitted or top-dose-only effect, or another doubt; inactive means no such curve, though single readings can be large or run the other way. The sample as a whole holds a higher share of actives than the screen did. Some compounds were tested as several samples or in several runs, with calls that do not always agree.
# Target: 4'-phosphopantetheinyl transferase ffp (Bacillus subtilis) (UniProt Q9F4F7)
# Assay: qHTS Assay for Inhibitors of Bacillus subtilis Sfp phosphopantetheinyl transferase (PPTase);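 further: the enzyme is Sfp with the accession as filed and its product quenches rhodamine fluorescence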;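 on largest response in the series, negative = inhibition: 0% = enzyme reaction without inhibitor and -100% = no enzyme wells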
# Conditions: Biochemical Sfp PPTase activity
# Description: Assay Submitter: Michael Burkart, University of California, San Diego
# Screening Center PI: Austin, C.P.
# Screening Center: NIH Chemical Genomics Center [NCGC]
# The covalent attachment of a phosphopantetheinyl (4'-PP) arm to a variety of synthases and other proteins is a key posttranslational protein modification. The 4'-PP is installed on the proteins post-translationally from coenzyme A (CoA) on a conserved serine residue by action of phosphopantetheinyl transferase (PPTase) enzymes. Phosphopantetheinylation is essential for synthase activity, and removal of the PPTase gene precludes natural product synthesis in microorganisms, or in the case of fatty acid biosynthesis, renders the organism unviable. PPTase enzymes belong to a distinct structural superfamily. Within bacteria, these enzymes are grouped into two classes based upon primary structure, the AcpS-Type and Sfp-Type PPTases.
# Sfp-type PPTases, corresponding to an activator of surfactin production in Bacillus subtilis, are responsible for modifying type I polyketide and nonribosomal peptide synthases of prokaryotes. Sfp-type PPTases are responsible for the activation of a variety of pathogen-associated virulence factors. Among these compounds are toxins such as mycolactone from Mycobacterium ulcerans, siderophores such as vibriobactin from Vibrio cholerae or mycobactin from Mycobacterium tuberculosis, as well as the mycolic acids which form the waxy cell wall of Mycobacteria. The biosyntheses of these natural products are considered attractive targets for drug design.
# In search of small molecule Sfp-PPTase inhibitors, a fluorescence quenching assay was developed for detection of Bacillus subtilis Sfp-PPTase enzymatic activity in a miniaturized high-throughput format. The consensus ybbr acceptor peptide […] was N-terminally labeled with Black Hole Quencher-2 (BHQ-2) and used in combination with rhodamine-labeled coenzyme A as a co-substrate.
# Inhibition of Sfp-PPTase was detected by recording the fluorescence intensity change over a 30-minute reaction period at a 525 nm excitation and 598 nm emission. Reagents were supplied by Michael Burkart and Timothy Foley, University of California at San Diego.
# This BioAssay deposition is for validation of the developed Sfp-PPtase assay.
# Assay Buffer: 50 mM Hepes-Na pH 7.6, 10 mM MgCl2, 0.01% Nonidet P-40, and 0.01% BSA.
# 3 uL of Sfp-PPTase enzyme (final concentration 15 nM) and 1 uL of substrate mixture (final concentration for rhodamine-CoA and BHQ-2-YbbR 5 uM and 12.5 uM, respectively) dispensed in columns 1, 2, 5 - 48. Columns 1 and 2 used to generate neutral control (uninhibited reaction)
# Three uL of reagents, consisting of buffer (in columns 3 and 4 as negative control) and Sfp-PPTase (in columns 1, 2, 5 - 48) were dispensed into 1,536-well Greiner black solid bottom plate. Compounds (23 nL) were transferred via Kalypsys pintool equipped with 1,536-pin array. The plate was incubated for 15 min at room temperature, followed by the addition of 1 uL substrate to start the reaction. The plate was then centrifuged at 1000 rpm for 15 seconds, and the fluorescence intensity recorded on a ViewLux High-throughput CCD imager (Perkin-Elmer) using standard BODIPY optics (525 nm excitation and 598 nm emission). The plate was then incubated for 30 minutes, and a second read on the ViewLux was performed. The fluorescence intensity difference over the 30-minute period was used to calculate the respective reaction rate for each well.
# Potency means the concentration at half of the fitted maximal effect.
Structure (SMILES),Potency,"largest response in the series, negative = inhibition"
CN[C@@H]1C[C@H]2O[C@@](C)([C@@H]1OC)n1c3ccccc3c3c4c(c5c6ccccc6n2c5c31)C(=O)NC4,–,0.89% (inactive) and -25.9% (inactive)
CCCCC/C=C\C/C=C\C/C=C\C/C=C\CCCCCC(=O)NCCO,25.1 µM (active),-11.4% (inactive) and -19.7% (inactive) and 32% (inactive)
CCOP(=S)(OCC)C(O)CCCCCn1c(=O)c(F)cn(C2CCCO2)c1=O (stereo not drawn),–,8.97% (inactive)
C[C@]12O[C@H](C[C@@]1(O)C(=O)O)n1c3ccccc3c3c4c(c5c6ccccc6n2c5c31)CNC4=O,–,-2.27% (inactive)
COc1cc(Cn2c(N)c(C(=O)NCc3ccco3)c3nc4ccccc4nc32)cc(OC)c1OC,56.2 µM (active),–
C=CCN1CCC23c4c5ccc(O)c4O[C@H]2C(=O)CC[C@@]3(O)C1C5 (stereo partly drawn),–,7.15% (inactive)
COc1ccc(N2C(=O)/C(=C/c3ccco3)C(=O)NC2=S)cc1,11.2 µM (active),–
CCN1C[C@@]2(COC)CC[C@H](OC)[C@]34[C@@H]1[C@]1(OCO[C@@]15C[C@@H](OC)C1C[C@H]3[C@H]5[C@@H]1OC)[C@H](O)[C@@H]24,–,4.99% (inactive)
CCCCCCCCCCCCN=C(N)N,–,-27% (inactive)
CCCCC/C=C\C/C=C\C/C=C\CCCCCCC(=O)NCCO,–,-6.26% (inactive) and -18.5% (inactive) and 24.4% (inactive)
COc1cc2c(cc1OC)[C@@H]1C(=O)c3ccc(O)c(CC=C(C)C)c3OC1CO2 (stereo partly drawn),–,0.512% (inactive)
COc1ccc(CCn2c(O)c(C=NC3CC3)c(=O)[nH]c2=O)cc1OC,–,12.3% (inactive)
c1csc(CN2CCCC3(CCNCC3)C2)n1,–,3.74% (inactive)
CN(C)C(=O)NC(O)C(Cl)(Cl)Cl (stereo not drawn),–,0.838% (inactive)
CC1=CC(=O)C2=C(C)C[C@H](O)[C@H]3[C@H](C)C(=O)O[C@@H]3C12 (stereo partly drawn),–,33% (inactive)
Cc1ccc(S(=O)(=O)N(C)c2ccc(C(=O)NCC3(N(C)C)CCCCC3)cc2)cc1,–,13.3% (inactive)
N#Cc1cc(Br)c(O)c(Br)c1,–,9.61% (inactive)
N#CC(C#N)=Cc1cc(O)c(O)c([N+](=O)[O-])c1,–,-27.4% (inactive) and 8.16% (inactive)
CCN1C[C@]2(COC)C(O)C[C@H](OC)[C@@]34C5C[C@]6(O)C(OC)C(O)[C@](OC(C)=O)(C5C6OC(=O)c5ccccc5)C(C(OC)C23)C14 (stereo partly drawn),–,5.25% (inactive)
Cc1ccc2c(c1)=C/C(=C\c1c(O)[nH]c(=O)[nH]c1=O)C(=O)N=2,28.2 µM (active),–
COc1ccccc1N1CCN(C(CNC(=O)Oc2ccccc2)c2cccnc2)CC1 (stereo not drawn),–,2.8% (inactive)

Structure (SMILES),Potency,"largest response in the series, negative = inhibition"
O=C(O)c1ccccc1NC(=O)C1C2CCC(O2)C1C(=O)O (stereo not drawn),–,2.88% (inactive)
CC(=O)Oc1ccccc1C(=O)Nc1ncc([N+](=O)[O-])s1,50.1 µM (active),-19.7% (inactive)
CC(C)(O)c1[se]c2ccccc2c1I,–,-14.3% (inactive)
Cc1cccc(-n2c(O)c(C=NC34CN5CN(CN(C5)C3)C4)c(=O)[nH]c2=O)c1,–,9.77% (inactive)
CCCCC/C=C\C/C=C\C/C=C\C=C\[C@H](CCCC(=O)O)OO,–,1.29% (inactive) and 7.78% (inactive)
COc1cc(-n2c(=S)[nH]c3ccc(C)cc3c2=O)c(Cl)cc1Cl,–,4.46% (inactive)
CC[N+]1(CCOC(=O)C(O)(c2ccccc2)c2ccccc2)CCCCC1,–,12% (inactive)
Fc1cccc(F)c1CN1CCN(Cc2c(F)cccc2F)CC1,–,16% (inactive)
CCC(=O)CC(c1ccc([N+](=O)[O-])cc1)c1c(O)c2ccccc2oc1=O (stereo not drawn),–,6.92% (inactive)
COc1cccc(-c2nc3ccc(N4CCN(C)CC4)cc3[nH]2)c1,–,-7.35% (inactive)
C[C@H]1C/C=C/[C@@H]2[C@@H]3O[C@]3(C)[C@@H](C)[C@H]3[C@H](Cc4ccccc4)NC(=O)[C@]32OC(=O)O/C=C/[C@](C)(O)C1=O,–,-0.438% (inactive)
O=C(O)C1CSC(c2cccnc2)N1 (stereo not drawn),56.2 µM (active),–
CC(Cc1cccs1)NCc1ccc(Cl)cc1 (stereo not drawn),–,26% (inactive)
COC(=O)N1C(c2ccccc2)C1c1ccccc1 (stereo not drawn),–,17.3% (inactive)
CC12CN3CC(C)(CN(C1)C3c1cccs1)C2 (stereo not drawn),–,10.2% (inactive)
CC[C@@H]1CN2CC[C@@H]1C[C@H]2[C@H](O)c1ccnc2ccc(OC)cc12,–,6.78% (inactive)
c1ccc(CCCCN2CCC(c3ccccc3)CC2)cc1,–,-6.46% (inactive) and 2.8% (inactive)
O=c1[nH]c(O)c(C=Nc2cc(F)cc(F)c2)c(=O)[nH]1,–,-4.22% (inactive)
C=CCN1C(=O)C2(C(C(=O)OCC)=C(N)Oc3c2c(=O)oc2ccccc32)c2ccccc21 (stereo not drawn),–,-13.3% (inactive)
CC(=O)OC1C2CCC3C1(CC(O)[C@@]1(O)[C@@H](CC(O)C1(C)C)[C@]3(C)O)C[C@@]2(C)O (stereo partly drawn),–,6.04% (inactive)
